Test results as given in PubChem BioAssay (Tox21).
Values joined by “and” are separate entries in the source; they are usually repeats but may differ in a detail not shown here. Identical values can stand only once. Results filed as inconclusive are left out. A call without a number means that no potency is given here. Active and inactive are the calls of the source. Calls follow the shape of the dose curve; as a rule, active = well fitted cell-killing curve with a large enough effect in the repeat runs; inconclusive = weak or mixed curves, or effect the other way; inactive = no such curve, though single readings can be large or run the other way.

experiment: qHTS assay to identify small molecule antagonists of the progesterone receptor (PR) signaling pathway - cell viability counter screen (AID 1346798); conditions: PR-UAS-bla HEK293T viability, CellTiter-Glo luminescence, 16 h; series mostly up to 92.4 µM; also: nearly all actives have a fitted effect of over 50% in size
Description: National Center for Advancing Translational Sciences [NCATS]
NIH Chemical Genomics Center [NCGC]
U.S. Environmental Protection Agency [EPA]
National Institutes of Environmental Health Sciences [NIEHS]
National Toxicology Program [NTP]
U.S. Food and Drug Administration [FDA]
Progesterone receptor (PR), a nuclear hormone receptor, plays an important role in development, metabolic homeostasis and reproduction. It is activated by the steroid hormone progesterone. Endocrine disrupting chemicals (EDCs) and their interactions with steroid hormone receptors like PR causes disruption of normal endocrine function. To identify the compounds that inhibit PR signaling, a PR-UAS-bla GripTite cell line i.e. PR-UAS-bla HEK293T (Invitrogen, Carlsbad, CA, USA) containing a beta-lactamase reporter gene under the control of an UAS response element was used to screen Tox21 10K compound library. The cytotoxicity of the Tox21 compound library against the PR-bla cell line was tested in parallel by measuring the cell viability using CellTiter-Glo assay in the same wells.
Tox21 Assay Protocol Summary:
PR-UAS-bla HEK293T cells were dispensed at 3,000 cells/4 uL of assay medium containing 2% charcoal stripped FBS per well into black wall/clear-bottom 1536-well plates using a Multidrop Combi (ThermoFisher Scientific, Waltham, MA) dispenser. After the assay plates were incubated at a 37C and 5% CO2 for 4 hr, 23 nL of compounds dissolved in DMSO, positive controls or DMSO only was transferred to the assay plate by a Pintool station (Kalypsys, San Diego, CA), followed by addition of 1 uL of R5020 in assay medium using a Flying Reagent Dispenser (FRD, Aurora Discovery, San Diego, CA). The plates were incubated at 37C and 5% CO2 for 16 hr. Then 1 uL of LiveBLAzer B/G FRET substrate was added using a Flying Reagent Dispenser, the plates were incubated at room temperature for 2 hours, and fluorescence intensity was measured by an Envision plate reader (PerkinElmer, Shelton, CT). For cell viability readout that measures cytotoxicity, 4 uL/well of CellTiter-Glo reagent was added into the assay plates using a FRD. After 30 min incubation at room temperature, the luminescence intensity in the plates was measured using a ViewLux (PerkinElmer) plate reader.
Potency is read from the fitted curve at half-maximal effect.

With `COc1ccc(C=O)cc1` as the compound, how does the Potency read?
Its Potency is “inactive”.

With `Nn1cnnc1` as the compound, how does the Potency read?
Its Potency is “inactive”.

With `Brc1ccc(Oc2cc(Br)c(Br)cc2Br)c(Br)c1` as the compound, how does the Potency read?
The Potency was “inactive”.

Which Potency does the source give for `CC(C)C(=O)OCC(C)(C)C(OC(=O)C(C)C)C(C)C` (stereo not given) here?
The Potency was “inactive”.

With `O=C(CCl)c1ccccc1` as the compound, how does the Potency read?
Its Potency is “inactive”.

With `CC1(C)C(C=C(Cl)Cl)C1C(=O)OC(C#N)c1cccc(Oc2ccccc2)c1` (stereo not given) as the compound, how does the Potency read?
Its Potency is “inactive”.

For `CCCCN(CCCC)N=O`, which Potency is on record?
The Potency was “inactive”.

For `CCOc1cc(C=O)ccc1O`, which Potency is on record?
Its Potency is “inactive”.

For `CCC(C)c1cc([N+](=O)[O-])cc([N+](=O)[O-])c1O` (stereo not given), which Potency is on record?
Its Potency is “inactive”.

Which Potency does the source give for `Cc1ccccc1[N+](=O)[O-]` here?
The Potency was “inactive”.

With `Cc1cc(Cl)ccc1OCCCC(=O)O` as the compound, how does the Potency read?
Its Potency is “inactive”.

For `O=Cc1ccco1`, which Potency is on record?
Its Potency is “inactive”.

Which Potency does the source give for `c1nc[nH]n1` here?
The Potency was “inactive”.

With `CNC(=O)Oc1cccc2c1OC(C)(C)O2` as the compound, how does the Potency read?
The Potency was “inactive”.

For `CC(C)(c1cc(Cl)c(O)c(Cl)c1)c1cc(Cl)c(O)c(Cl)c1`, which Potency is on record?
The Potency was “inactive”.

Which Potency does the source give for `c1ccc(NNc2ccccc2)cc1` here?
Its Potency is “inactive”.

Which Potency does the source give for `C=CCc1ccc2c(c1)OCO2` here?
The Potency was “inactive”.

For `Nc1ccncc1`, which Potency is on record?
Its Potency is “inactive”.

For `CCCCN(CC)c1c([N+](=O)[O-])cc(C(F)(F)F)cc1[N+](=O)[O-]`, which Potency is on record?
The Potency was “inactive”.

Which Potency does the source give for `O=C(Nc1ccc(Br)cc1)c1cc(Br)cc(Br)c1O` here?
Its Potency is 12.1 µM (active) and 21.7 µM (active).

With `O=C(NC(=O)c1c(F)cccc1F)Nc1ccc(Cl)cc1` as the compound, how does the Potency read?
The Potency was “inactive”.

Which Potency does the source give for `O=[N+]([O-])c1cccc2ccccc12` here?
Its Potency is “inactive”.

Which Potency does the source give for `COP(=S)(OC)Oc1cc(Cl)c(Cl)cc1Cl` here?
The Potency was “inactive”.

With `O=P(Oc1ccccc1)(Oc1ccccc1)Oc1ccccc1` as the compound, how does the Potency read?
Its Potency is “inactive”.

For `CCN(CC)C(=O)SCc1ccc(Cl)cc1`, which Potency is on record?
Its Potency is “inactive”.

For `CC(C)c1ccc(CO)cc1`, which Potency is on record?
The Potency was “inactive”.

With `Nc1ccc(-c2ccc(N)c(N)c2)cc1N` as the compound, how does the Potency read?
The Potency was “inactive”.

For `C#C[C@]1(O)CC[C@H]2[C@@H]3CCC4=CC(=O)CC[C@]4(C)[C@H]3CC[C@@]21C`, which Potency is on record?
The Potency was “inactive”.

Which Potency does the source give for `O=C(O)C(F)(F)C(F)(F)C(F)(F)C(F)(F)C(F)(F)C(F)(F)C(F)(F)F` here?
The Potency was “inactive”.

For `Nc1ccc(Cl)c(Cl)c1`, which Potency is on record?
Its Potency is “inactive”.

For `NC(=S)Nc1ccccc1`, which Potency is on record?
The Potency was “inactive”.

Which Potency does the source give for `CCCCOCCOP(=O)(OCCOCCCC)OCCOCCCC` here?
Its Potency is “inactive”.

For `C=CCN(CC=C)C(=O)C(Cl)Cl`, which Potency is on record?
The Potency was “inactive”.

For `C=C(C)C(=O)OCC1CO1` (stereo not given), which Potency is on record?
The Potency was “inactive”.

Which Potency does the source give for `Cc1ccc2c(c1N)C(=O)c1ccccc1C2=O` here?
Its Potency is “inactive”.

For `C#CCOS(=O)OC1CCCCC1Oc1ccc(C(C)(C)C)cc1` (stereo not given), which Potency is on record?
Its Potency is “inactive”.

For `NNC(=S)NN`, which Potency is on record?
Its Potency is “inactive”.

For `CCOP(=S)(OCC)O/N=C(\C#N)c1ccccc1`, which Potency is on record?
The Potency was “inactive”.

With `Nc1ccc(-c2ccccc2)cc1` as the compound, how does the Potency read?
Its Potency is “inactive”.

With `CCN(CC)N=O` as the compound, how does the Potency read?
Its Potency is “inactive”.
